# From PubChem BioAssay
# Most compounds without a hit are left out; they make up all but 12% or so of the library.
# Sm TGR inh – S. mansoni TGR enzyme inhibition | Q962Y6 | purified TGR, DTNB reduction, TNB absorbance 405 nm | AID 485364 | Potency, µM (highest dose often 114 µM), hits mostly inhibitors | 360,000 tested, 3% active; active = well fitted inhibition curve with a large enough effect; inconclusive = small, poorly fitted or top-dose-only effect; inactive = no such curve, though single readings can be large or run the other way; also: nearly all actives have a fitted effect of over 60% in size
#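 TGR 20 nM + NADPH 100 uM (dispensed conc.), cpd preinc 15 min RT; start with NADPH (500 uM addition) then DTNB (15 mM addition). Kinetic TNB absorbance, 405 nm filter. Four-parameter Hill fit across titration.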
# CHX counter – counter-screen hit for Shiga toxin inhibitors, cycloheximide; cell reporter, cycloheximide protein synthesis inhibition counterscreen; max response, %; 300,000 tested, 12% active; AID 2314; in the data active = max response mostly above about 13%, no sharp cut-off; inactive = mostly below about 14%; also: read at 38.3 µM for the half of the compounds with a filed dose
# FMDV inh – foot and mouth disease virus antiviral activity; FMDV antiviral cell-based qHTS; Potency, µM (top dose mostly 57.9 µM), usual class: inhibitors; 410,000 tested, 1.2% active; AID 1159524; calls by dose curve; tested in HEK293T cells; also: read-out not given here; nearly all actives have a fitted effect of over 45% in size
# Shiga inhibitor – blocks Shiga toxin action in Vero cells; inhibition, % at 38.7 µM; AID 2315; 290,000 tested, 9.2% active; Vero cells, Shiga toxin protein synthesis inhibition reporter; in the data active = inhibition mostly above about 28%, no sharp cut-off; inactive = mostly below about 43%
# Numbers stand for hits; n = inactive; u = inconclusive; x = not tested or not shown; + = active, no number.
SMILES,Sm TGR inh,CHX counter,FMDV inh,Shiga inhibitor
O=C(O)C1=C[C@H](c2csc3ccccc23)C[C@H](OCc2ccc(CO)cc2)O1,n,n,n,n
O=C1C2C3CCC(C3)C2C(=O)N1Cc1ccco1 (stereo not given),n,n,n,n
COc1cccc(NC(=O)c2ccc(-c3ccccc3[N+](=O)[O-])o2)c1,n,n,n,n
CCS(=O)(=O)c1ncc(Cl)c(C(=O)NCc2ccc(OC)cc2)n1,10µM,x,25.1µM,x
CCOC(=O)c1c(NC(NC(C)=O)C(Cl)(Cl)Cl)sc2c1CCCC2 (stereo not given),n,n,u,n
Cc1cc(C)c(C(=O)COC(=O)c2ccc([N+](=O)[O-])o2)cc1C,u,n,n,n
c1ccc(N2N=C(c3cccs3)CC2c2ccco2)cc1 (stereo not given),n,n,n,n
CCS(=O)(=O)Nc1cccc(C2=NN(S(C)(=O)=O)C(c3cccs3)C2)c1 (stereo not given),u,n,n,n
[O-][n+]1ccccc1SC/C=C/c1ccccc1,n,25,n,96
CN(c1ccccc1)S(=O)(=O)c1cccc(NC(=O)CSc2ncn[nH]2)c1,n,n,35µM,n
Cc1ccc(C)c(N2CCN(C(=O)Nc3cn(CC(C)C)c(=O)c4ccccc34)CC2)c1,n,x,n,x
CNC(=O)c1ccc2snnc2c1,n,n,n,n
CCOC(=O)Cc1ccc(NC(=O)Nc2cccc(OCc3cc(=O)n4cc(C)ccc4n3)c2)cc1,n,x,n,x
O=C(CCS(=O)(=O)Cc1ccccc1)Nc1nncs1,u,n,n,n
CCn1cc(/C=C(\NC(=O)c2ccc(C)cc2)C(=O)NCCCn2ccnc2)c2ccccc21,n,x,n,x
CCN(CC)C(=O)CSc1nnc(-c2ccco2)n1Cc1ccco1,50µM,n,n,n
Cc1cccc(Nc2ncnc3nc[nH]c23)c1C,n,n,n,n
Nc1nc(N)nc(-c2ccccc2O)n1,n,n,n,46.6
COc1ccccc1C(=O)Nc1nc2cc3c(cc2s1)OCO3,n,55,n,90
CC(C)(C)NC(=O)c1sccc1C(=O)O,n,22,n,51
CCOc1ccc(C(=O)Nc2cc(C)ccn2)cc1,n,n,n,n
NNc1nc2cc3c(cc2s1)OCCO3,n,32,n,64
COc1cc(/C=N/Nc2ccccn2)ccc1O,n,49,n,74
COC1=C(N)C(=O)c2nc(-c3nc(C(=O)O)c(C)c(-c4ccc(OC)c(OC)c4O)c3N)ccc2C1=O,n,n,4µM,n
COc1ccc(CNC(=O)CN(c2ccccc2OC)S(=O)(=O)c2ccc(C)cc2)cc1,n,x,u,x
SMILES,Sm TGR inh,CHX counter,FMDV inh,Shiga inhibitor
COc1cccc(F)c1C(C[N+](=O)[O-])c1c(N)n(C)c(=O)n(C)c1=O (stereo not given),n,n,32µM,n
c1ccc(CSc2nnc(-c3cccnc3)o2)cc1,n,31,n,74
CCOC(=O)c1sc(-c2ccccn2)nc1C,n,45,n,112
CCC(C)NC(=O)COc1ccc(OCc2ccccc2)cc1 (stereo not given),n,12.2,n,n
COc1ccc(Nc2nc(C(=O)N3CCc4ccccc4C3)cs2)cc1,n,n,n,n
NS(=O)(=O)c1nn2cc(-c3ccccc3)nc2s1,x,19,n,59
CCCCN(CCCNC(=O)c1c(C)oc2nc[nH]c(=O)c12)Cc1ccccc1,n,x,n,x
Cc1ccc(CC(=O)O/N=C(\N)c2cccc([N+](=O)[O-])c2)cc1,n,15,n,n
CC(C)=CCC/C(C)=C/COc1c2occc2cc2ccc(=O)oc12,x,x,n,x
Cc1cc(N/N=C/c2ccccc2O)nc(N2CCOCC2)n1,n,n,n,n
Cc1cc(N2CCN(c3ccc(F)cc3)CC2)n2nc(-c3ccc(Cl)cc3)nc2n1,n,x,n,x
O=C(NN=C1CCN(Cc2ccccc2)CC1)c1ccccc1O,n,22,n,35
COc1ccccc1OCC(=O)Nc1ccc(NC(=O)COc2ccccc2OC)cc1,n,n,n,n
CC(C)C(C(=O)O)N1C(=O)/C(=C/C=C/c2ccco2)SC1=S (stereo not given),11.2µM,n,n,n
COc1ccc(C2/C=C\CN(CC(C)C)C(C)C(=O)N2Cc2ccc(F)cc2)cc1 (stereo not given),x,31.2,x,142.3
O=[N+]([O-])c1ccc(-c2cn3nc(-c4ccccc4)c(-c4ccccc4)nc3n2)cc1,n,n,n,n
CC1CCN(C(=O)/C=C/c2ccc(C(C)(C)C)cc2)CC1,n,39,n,21
Cc1ccccc1C(=O)Nc1nc2nc(C)c(C)c(=O)n2[nH]1,n,x,n,x
O=C1CCCc2nc(N3CCCCC3)sc21,n,30,n,51
